Test results reported in PubChem BioAssay (Tox21).
Several values for one entry are separate records, joined by “and”; a condition that tells them apart may be missing. Equal entries are not always repeated. Inconclusive results are not listed. Entries that show only a call come without a potency. Some compounds were tested as several samples or in several runs, with calls that do not always agree. Activity calls are given as the source filed them. Unless noted, calls follow the shape of the full dose curve.

How the values were obtained:
[1] = qHTS assay to identify small molecule agonists of the vitamin D receptor (VDR) signaling pathway - cell viability counter screen (AID 743224; active = well fitted curve in the direction sought with a large enough effect in the repeat runs; an effect the other way counts as inactive or inconclusive; also: nearly all actives have a fitted effect of over 50% in size; also: potency is read from the fitted curve at half-maximal effect)
Method in brief: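 VDR-bla cells, 4 h after plating, exposed to compounds for 16 h at 37C; viability then read in the same wells as CellTiter-Glo luminescence after 30 min at room temperature, following the bla FRET read.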

[2] = qHTS assay to identify small molecule antagonists of the vitamin D receptor (VDR) signaling pathway - cell viability counter screen (AID 743225; active = well fitted curve in the direction sought with a large enough effect in the repeat runs; an effect the other way counts as inactive or inconclusive; also: nearly all actives have a fitted effect of over 50% in size; also: potency is read from the fitted curve at half-maximal effect)
Method in brief: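 Luminescent cell viability (CellTiter-Glo) in VDR-bla HEK 293T cells after 16 h compound exposure at 37C in the presence of 3 nM final 1-alpha,25-dihydroxy vitamin D3.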

[3] = qHTS assay to identify small molecule agonists of the NFkB signaling pathway - cell viability counter screen (AID 1159515); also: nearly all actives have a fitted effect of over 55% in size; also: potency is read from the fitted curve at half-maximal effect
Method in brief: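 NFkB-bla ME-180 cells, 2,000/well, plated overnight at 37 C; compound added for 5 hr at 37 C. Viability read in the same wells as the bla reporter, by CellTiter-Glo luminescence after 30 min at room temperature.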

[4] = qHTS assay to identify small molecule agonists of the endoplasmic reticulum stress response signaling pathway - cell viability counter screen (AID 1159517); also: nearly all actives have a fitted effect of over 50% in size; also: potency is read from the fitted curve at half-maximal effect
Method in brief: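 Counter-screen wells were identical to the reporter wells. Cells were plated at 1,500 per well and dosed for 5 hr, then read for luminescence 30 min after CellTiter-Glo addition.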

[5] = qHTS assay to identify small molecule antagonists of the retinoid-related orphan receptor gamma (ROR-gamma) signaling pathway - cell viability counter screen (AID 1159520; active = well fitted curve in the direction sought with a large enough effect in the repeat runs; an effect the other way counts as inactive or inconclusive; also: nearly all actives have a fitted effect of over 50% in size; also: potency is read from the fitted curve at half-maximal effect)
Method in brief: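 Tet-on ROR gamma CHO cells were given compounds for 2 hr, then doxycycline hyclate at 1 uM final, and incubated 16 hr at 37 C. Viability was measured as ATP content by CellTiter-Glo luminescence.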

[6] = qHTS assay to identify small molecule agonists of the AP-1 signaling pathway - cell viability counter screen (AID 1159525); also: nearly all actives have a fitted effect of over 55% in size; also: potency is read from the fitted curve at half-maximal effect
Method in brief: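 AP-1-bla ME-180 cells in Opti-MEM with 0.5% dialyzed FBS, compound exposure 5 h at 37 C in 15-point titration. Viability read in the same wells as ATP content by CellTiter-Glo luminescence, normalised to tetra-n-octylammonium bromide and DMSO controls.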

[7] = qHTS assay to identify small molecule agonists of the AP-1 signaling pathway (AID 1159526)
[8] = molecular target: Nuclear receptor ROR-gamma (Homo sapiens) (UniProt P51449); assay: qHTS assay to identify small molecule antagonists of the retinoid-related orphan receptor gamma (ROR-gamma) signaling pathway (AID 1159521; active = well fitted curve in the direction sought with a large enough effect in the repeat runs; an effect the other way counts as inactive or inconclusive; also: nearly all actives have a fitted effect of over 50% in size; also: potency is read from the fitted curve at half-maximal effect)
Method in brief: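 CHO cells expressing RORγ under a TET-on promoter, luciferase under RORE control. Dox 1 uM final, 16 h; compounds added 2 h prior. Luminescence decrease measured.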

[9] = molecular target: Retinoic acid receptor RXR-alpha (Homo sapiens) (UniProt P19793); assay: qHTS assay to identify small molecule agonists of the RXR signaling pathway (AID 1159527); also: nearly all actives have a fitted effect of over 35% in size
Method in brief: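 Beta-lactamase reporter assay, agonist format. Engineered HEK 293T line, charcoal-stripped FBS at 2%, overnight (16 hr) exposure, fluorescence at 460 and 530 nm after 405 nm excitation.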

[10] = qHTS assay to identify small molecule agonists of the endoplasmic reticulum stress response signaling pathway (AID 1159516; active = well fitted activation curve with a large enough effect in the signal ratio in the repeat runs, not every such curve was filed as active; the % refers to the signal ratio)
Method in brief: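 CellSensor ESRE-bla HeLa cells, 1,500 per well, plated overnight, then exposed to compounds for 5 hr at 37 C. Beta-lactamase reporter read with LiveBLAzer B/G FRET substrate after 2 hr at room temperature, 405 nm excitation, 460 and 530 nm emission.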

Chain of Retinoic acid receptor RXR-alpha (Homo sapiens) (P19793 whole entry, looked up): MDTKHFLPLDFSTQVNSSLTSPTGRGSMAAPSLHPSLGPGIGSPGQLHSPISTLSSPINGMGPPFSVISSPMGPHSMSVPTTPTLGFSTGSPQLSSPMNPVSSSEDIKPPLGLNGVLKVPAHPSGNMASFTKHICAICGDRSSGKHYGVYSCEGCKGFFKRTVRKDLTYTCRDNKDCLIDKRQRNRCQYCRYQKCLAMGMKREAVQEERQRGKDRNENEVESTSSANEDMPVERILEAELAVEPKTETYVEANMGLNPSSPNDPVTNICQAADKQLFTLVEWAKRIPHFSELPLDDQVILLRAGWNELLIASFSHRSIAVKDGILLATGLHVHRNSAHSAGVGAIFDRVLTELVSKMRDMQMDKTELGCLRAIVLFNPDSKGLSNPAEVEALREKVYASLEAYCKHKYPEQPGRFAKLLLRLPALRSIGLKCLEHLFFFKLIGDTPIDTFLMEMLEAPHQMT

Compound	Potency [1]	Potency [2]	Potency [3]	Potency [4]	Potency [5]	Potency [6]	Potency [7]	Potency [8]	Potency [9]	Potency [10]
COP(=O)(OC)Oc1ccc([N+](=O)[O-])cc1	inactive	inactive	inactive	inactive	inactive	inactive	inactive	–	–	–
CC[C@H](C)[C@H]1O[C@]2(C=C[C@@H]1C)C[C@@H]1C[C@@H](C/C=C(\C)[C@@H](O[C@H]3C[C@H](OC)[C@@H](O[C@H]4C[C@H](OC)[C@@H](NC)[C@H](C)O4)[C@H](C)O3)[C@@H](C)/C=C/C=C3\CO[C@@H]4[C@H](O)C(C)=C[C@@H](C(=O)O1)[C@]34O)O2	3.09 µM (active)	4.36 µM (active)	34.7 µM (active)	19.5 µM (active)	13.7 µM (active)	13.8 µM (active)	–	3.86 µM (active)	–	–
c1ccc(N=NNc2ccccc2)cc1	–	–	inactive	inactive	inactive	inactive	–	inactive	inactive	–
CC(C)[C@@H](Nc1ccc(C(F)(F)F)cc1Cl)C(=O)OC(C#N)c1cccc(Oc2ccccc2)c1 (stereo partly drawn)	inactive	inactive	inactive	inactive	inactive	inactive	–	inactive	–	–
CCCCCCCCCCCCCCn1cc[n+](C)c1	8.72 µM (active) and 24.3 µM (active) and inactive	27.6 µM (active) and 43.2 µM (active) and inactive	inactive	6.18 µM (active) and 19.3 µM (active) and inactive	27.4 µM (active) and 34 µM (active) and inactive	49.1 µM (active) and 48.5 µM (active) and inactive	–	–	–	–
CC(C)N(C(=O)CCl)c1ccccc1	inactive	inactive	inactive	inactive	27.3 µM (active) and 30.6 µM (active)	inactive	inactive	–	–	–
C=CC(=O)[O][Sn]([CH2]CCC)([CH2]CCC)[CH2]CCC	1.38 µM (active)	3.09 µM (active)	0.977 µM (active)	0.977 µM (active)	1.09 µM (active)	2.45 µM (active)	–	0.611 µM (active)	–	–
CN(C)C(=S)SSC(=S)N(C)C	85.9 nM (active) and 27.5 nM (active) and 188 nM (active)	27.2 µM (active) and 24.5 µM (active)	0.674 µM (active)	inactive	33.9 µM (active) and 433 nM (active) and 422 nM (active)	5.49 µM (active) and 9.52 µM (active)	–	85.1 nM (active) and 344 nM (active) and 266 nM (active)	–	–
Brc1ccc(Oc2ccc(Br)cc2Br)c(Br)c1	–	inactive	inactive	inactive	–	inactive	inactive	inactive	–	–
c1ccc2c(c1)cc1ccc3cccc4ccc2c1c34	inactive	–	inactive	inactive	inactive	inactive	–	inactive	–	–
Clc1ccc(C2(Cn3cncn3)OCCO2)c(Cl)c1	inactive	inactive	–	inactive	inactive	inactive	inactive	inactive	–	inactive
Nc1ccc(N=Nc2ccccc2)cc1	–	–	inactive	inactive	–	inactive	–	inactive	–	–
CN1C(=O)[C@@H](NC(=O)c2cc3ccccc3[nH]2)N=C(c2ccccc2)c2ccccc21	inactive	inactive	inactive	inactive	inactive	inactive	–	–	inactive	–
N#Cc1c2ccccc2cc2ccccc12	inactive	–	inactive	inactive	–	inactive	–	–	–	–
Cc1ccc2cc3c(ccc4ccccc43)c3c2c1CC3	inactive	inactive	inactive	inactive	inactive	inactive	inactive	–	inactive	–
O=C(NC(=O)c1ccccc1Cl)Nc1ccc(OC(F)(F)F)cc1	inactive	inactive	inactive	inactive	inactive	inactive	inactive	–	inactive	–
CCN(CC)C(=S)S	4.87 µM (active) and 6.92 µM (active)	inactive	13.8 µM (active)	inactive	inactive	38.7 µM (active)	–	27.5 µM (active) and 9.63 µM (active) and 12.2 µM (active)	–	–
CCOP(=S)(OCC)Oc1cc(C)nc(N(CC)CC)n1	inactive	–	inactive	inactive	inactive	inactive	–	–	inactive	–
O=[N+]([O-])c1cc(C(F)(F)F)c(Cl)c([N+](=O)[O-])c1Nc1ncc(C(F)(F)F)cc1Cl	4.9 µM (active)	6.92 µM (active)	11 µM (active)	12.3 µM (active)	–	11 µM (active)	–	1.37 µM (active)	–	–
Fc1ccc(C(OCCN2CCN(CCCc3ccccc3)CC2)c2ccc(F)cc2)cc1	29.8 µM (active)	21.3 µM (active)	23.9 µM (active)	26.8 µM (active)	29.8 µM (active)	21.3 µM (active)	–	13.3 µM (active)	–	–
N#Cc1sc2c(=O)c3ccccc3c(=O)c=2sc1C#N	4.9 µM (active)	11 µM (active)	1.95 µM (active)	6.92 µM (active)	–	0.389 µM (active)	–	–	–	–
[Cl][Hg][c]1ccccc1	0.692 µM (active)	0.692 µM (active)	3.89 µM (active)	11 µM (active)	1.09 µM (active)	1.38 µM (active)	–	0.611 µM (active)	–	–
CC1(C)[C@H](/C=C2\CCSC2=O)[C@@H]1C(=O)OCc1coc(Cc2ccccc2)c1	inactive	–	inactive	inactive	inactive	inactive	–	27.3 µM (active)	inactive	–
Cc1nn(-c2cc(NS(C)(=O)=O)c(Cl)cc2Cl)c(=O)n1C(F)F	inactive	inactive	inactive	inactive	inactive	inactive	inactive	–	inactive	–
Cc1cccc(Cc2cnc[nH]2)c1C	inactive	inactive	inactive	inactive	–	inactive	–	inactive	inactive	–
Cc1ccc([N+](=O)[O-])[c]2c1[O][Hg]2	3.76 µM (active)	3.01 µM (active)	6.01 µM (active)	23.9 µM (active)	1.19 µM (active)	6.01 µM (active)	–	0.376 µM (active)	–	–

Compound	Potency [1]	Potency [2]	Potency [3]	Potency [4]	Potency [5]	Potency [6]	Potency [7]	Potency [8]	Potency [9]	Potency [10]
O=C(N[C@H]1N=C(c2ccccc2F)c2cccc3c2N(CC3)C1=O)c1cc2ccccc2[nH]1	inactive	inactive	inactive	inactive	inactive	inactive	–	–	inactive	–
Oc1cc(Cl)c(Cl)c(Cl)c1Cl	24 µM (active)	–	inactive	inactive	–	inactive	–	23.8 µM (active)	–	–
C#CC1(O)CCCCC1	inactive	inactive	–	inactive	inactive	inactive	inactive	inactive	–	–
[O]=[Cr][O][Cr]=[O]	inactive	inactive	–	–	inactive	inactive	inactive	inactive	–	inactive
C=C(C)C(=O)[O][Sn]([CH2]CCC)([CH2]CCC)[CH2]CCC	0.49 µM (active)	1.95 µM (active)	–	0.692 µM (active)	–	0.977 µM (active)	–	0.306 µM (active)	–	–
Cc1c([N+](=O)[O-])cc2c(c1[N+](=O)[O-])C(C)(C)CC2(C)C	–	inactive	–	inactive	inactive	inactive	–	–	–	inactive
O=C1C2(Cl)C3(Cl)C4(Cl)C(Cl)(Cl)C5(Cl)C3(Cl)C1(Cl)C5(Cl)C24Cl (stereo not drawn)	48.2 µM (active) and 41.8 µM (active)	48.2 µM (active) and 46.9 µM (active)	–	48.2 µM (active)	21.3 µM (active) and 46.5 µM (active)	30.4 µM (active)	–	12 µM (active) and 29.3 µM (active)	–	–
Oc1cc(Cl)cc(Cl)c1	inactive	inactive	–	–	–	inactive	inactive	inactive	inactive	inactive
CCOC(=O)Cc1ccccc1	inactive	–	–	–	inactive	inactive	inactive	–	–	inactive
COc1nc(C)nc(NC(=O)NS(=O)(=O)c2ccccc2Cl)n1	inactive	inactive	–	–	inactive	inactive	inactive	inactive	inactive	inactive
Clc1ccc(C(c2ccc(Cl)cc2)C(Cl)Cl)cc1	49.8 µM (active) and 38.9 µM (active)	–	–	22.2 µM (active) and 54.9 µM (active)	–	24.9 µM (active) and 34.7 µM (active)	–	–	–	–
N#CSCc1ccccc1	inactive	inactive	–	inactive	inactive	inactive	inactive	–	inactive	inactive
CC(C)c1c(CN(C)C(C)Cc2ccccc2)n(C)n(-c2ccccc2)c1=O (stereo not drawn)	inactive	inactive	–	inactive	inactive	inactive	inactive	–	–	inactive
COP(=S)(OC)Oc1ccc([N+](=O)[O-])c(C)c1	inactive	inactive	–	inactive	inactive	inactive	inactive	–	–	–
Clc1ccc(C(Cl)(Cl)Cl)cc1Cl	inactive	inactive	–	–	53.3 µM (active)	inactive	inactive	inactive	inactive	inactive
CCN1CCC2(CC1)COc1cc3c(cc12)N(C(=O)c1ccc(-c2ccc(-c4nnc(C)o4)cc2C)cc1)CC3	35.9 µM (active)	20.2 µM (active)	–	50.7 µM (active)	–	45.2 µM (active)	–	2 µM (active)	–	–
CC(=O)O.CC(=O)O.CC(=O)O.CC(=O)O.CC(=O)O.CC(=O)O.CC(=O)O.O.O.[Cr].[Cr].[Cr]	inactive	inactive	–	inactive	inactive	inactive	inactive	–	inactive	inactive
CCCCn1cc[n+](C)c1.[Cl][Fe-]([Cl])([Cl])[Cl]	inactive	inactive	–	inactive	inactive	inactive	inactive	–	inactive	inactive
CO/N=C(\C(=O)OC)c1ccccc1CO/N=C(\C)c1cccc(C(F)(F)F)c1	–	–	–	inactive	–	inactive	inactive	0.77 µM (active)	–	inactive
c1cc[n+]2c(c1)-c1cccc[n+]1CC2	inactive	inactive	–	inactive	–	inactive	inactive	–	–	inactive
CCC(C)c1cccc(C(C)CC)c1O (stereo not drawn)	–	–	–	inactive	–	–	–	–	inactive	inactive
C[C@]12C/C(=C/O)C(=O)C[C@@H]1CC[C@@H]1[C@@H]2CC[C@@]2(C)[C@H]1CC[C@]2(C)O	inactive	inactive	–	24.8 µM (active) and 16.9 µM (active)	61.7 µM (active)	inactive	inactive	–	–	–
O=[N+]([O-])c1ccc(Cl)c(Cl)c1Cl	inactive	inactive	–	inactive	inactive	inactive	–	inactive	inactive	inactive
CCC(C)Nc1c([N+](=O)[O-])cc(C(C)(C)C)cc1[N+](=O)[O-] (stereo not drawn)	–	inactive	–	inactive	–	inactive	inactive	–	–	–
CC(Cc1ccc2c(c1)OCO2)NO (stereo not drawn)	inactive	inactive	–	–	inactive	inactive	inactive	–	inactive	inactive
C[C@@H]1CC2=CC(=O)CC[C@@H]2[C@H]2CC[C@@]3(C)[C@@H](CC[C@]3(C)O)[C@@H]21	inactive	inactive	–	inactive	–	inactive	inactive	–	inactive	inactive
